Most compounds without a hit are left out; they make up all but 0.88% or so of the library.
IL2 activator: qHTS of IL-2 Activators; activation, % (series mostly up to about 46 µM); actives 0.065% (n = 360,000); AID 652025, 2013; IL-2 activation reporter assay, cell-based qHTS; stimulated with anti-CD3/CD4/CD28 beads; in transgenic mouse T cells; in the data active = activation above about 50%; inconclusive = mostly about 30% to 49%; note: 0% is about no effect
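Using fluorescent plate cytometry, EGFP and DsRed are detected in transgenic mouse T cells stimulated 18 h at 37 degrees C with antibody-coated beads after 60 min compound pretreatment.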
TRHR enhancer: qHTS for Small Molecule Agonists and Allosteric Enhancers of Human TRH Receptor: Primary Screen for Enhancers. Thyrotropin-releasing hormone receptor (Homo sapiens), P34981. TRHR cells, fluo-8 calcium fluorescence, EC20 TRH enhancement. enhancement, % at 2 µM. actives 0.66% (n = 360,000); in the data active = enhancement above about 30%; note: 0% is about no effect
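TRHR-expressing cells loaded with fluo-8 calcium dye were read kinetically (ex 480/em 530) during compound addition, then stimulated with an EC20 of TRH (10 nM final). Enhancement of the Gq-mediated intracellular calcium response was scored.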
CBFb RUNX1 block: qHTS Assay for Compounds Blocking the Interaction Between CBF-beta and RUNX1 for the Treatment of Acute Myeloid Leukemia | AlphaScreen CBFb-His/RUNX1-biotin binding, biochemical | Potency, µM (top dose mostly 59.8 µM), for the others: top-dose activity, negative = inhibition, usual class: inhibitors | 230,000 tested, under 10 active | AID 1477, 2009; note: % of control where 0% means no effect
Target sequence (Q01196 whole entry, looked up): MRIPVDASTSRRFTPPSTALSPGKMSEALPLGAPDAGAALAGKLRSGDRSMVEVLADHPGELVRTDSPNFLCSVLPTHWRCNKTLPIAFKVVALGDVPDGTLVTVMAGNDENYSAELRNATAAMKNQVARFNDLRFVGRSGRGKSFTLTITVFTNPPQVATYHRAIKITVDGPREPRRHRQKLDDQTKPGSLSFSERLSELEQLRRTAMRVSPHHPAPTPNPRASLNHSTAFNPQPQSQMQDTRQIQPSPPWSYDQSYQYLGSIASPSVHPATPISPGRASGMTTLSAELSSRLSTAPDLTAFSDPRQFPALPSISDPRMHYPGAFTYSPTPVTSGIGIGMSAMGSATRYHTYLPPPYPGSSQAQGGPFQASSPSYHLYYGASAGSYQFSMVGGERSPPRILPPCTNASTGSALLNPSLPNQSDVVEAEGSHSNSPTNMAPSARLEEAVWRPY
Target sequence (Q13951 whole entry, looked up): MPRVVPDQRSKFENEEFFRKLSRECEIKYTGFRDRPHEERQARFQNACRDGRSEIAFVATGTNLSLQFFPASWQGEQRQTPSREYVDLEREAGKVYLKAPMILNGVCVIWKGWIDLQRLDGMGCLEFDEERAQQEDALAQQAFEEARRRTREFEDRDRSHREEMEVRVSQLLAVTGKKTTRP
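CBFb-His/RUNX1-biotin, 30 nM each, preincubated 20 min RT; compound 15 min RT; Ni + streptavidin beads 50 ng each, 90 min RT; AlphaScreen read.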
Epigenetic derep: Quantitative High-Throughput Screen for Regulators of Epigenetic Control; murine LDR cells, GFP reporter derepression, 30 h; Potency, µM (series often up to 53.9 µM), inactives show at the highest dose GFP activation, most hits filed as activators; actives 0.2% (n = 280,000); note: potency is the fitted concentration of half-maximal effect; % of control where 0% means no effect; nearly all actives have a fitted effect of over 60% in size
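In this reporter-derepression format, murine cells bearing a silenced integrated CMV-GFP locus incubate with test compound (30 h, 37 C), then are washed and imaged; fluorescent objects of 20–120 um count as induced cells.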
MBNL1-CUG inh: qHTS Assay for Inhibitors of MBNL1-poly(CUG) RNA binding; Muscleblind-like protein 1 (Homo sapiens), Q9NR56; TR-FRET MBNL1-His/biotin-(CUG)12 binding, 665/545 ratio; actives 0.036% (n = 280,000); Potency, µM (series often up to 57.5 µM), inactives show at the top dose activity change, negative = inhibition, actives largely listed as inhibitors; active = well fitted inhibition curve with a large enough effect in the signal ratio, with a control signal flat, not every such curve was filed as active; inconclusive = small, poorly fitted or top-dose-only effect, or effect the other way, or a change in a side signal; inactive = no such curve, though single readings can be large or run the other way; the % refers to the signal ratio; note: potency is the fitted concentration of half-maximal effect; % is set by controls: 0 for no effect and ±100 for the full control effect
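TR-FRET between His-tagged MBNL1 and biotin-(CUG)12 RNA, detected with Tb anti-His antibody (0.055 ng/ul) and streptavidin-XL665 (5 nM), 60 min at room temperature. Compounds titrated 92 nM to 58 uM; 665/545 nm ratio normalized to buffer and complex controls.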
TRHR ag: qHTS for Small Molecule Agonists and Allosteric Enhancers of Human TRH Receptor: Primary Screen for Agonists; TRHR cells, calcium flux fluo-8, FDSS agonist mode; Thyrotropin-releasing hormone receptor (Homo sapiens), P34981; activation, % at 2 µM; actives 0.18% (n = 360,000); in the data active = activation above about 30%; note: 0% is about no effect
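TRHR-expressing cells loaded with fluo-8 calcium dye; 23 nL library compound pin-transferred, kinetic FDSS fluorescence (Ex 480/Em 530) recorded about 180 s for agonist-induced calcium release, before a 10 nM TRH EC20 addition for potentiator mode.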
Starred values were filed as active, the others as inactive; ? = inconclusive; / = no result given; ! = not confirmed by another sample; [ ] = dose if it differs, or a comment. Unless noted, calls come from the whole dose curve; as a rule, active = well fitted curve in the direction sought with a large enough effect; inconclusive = small, poorly fitted or top-dose-only effect, or another doubt; inactive = no such curve, though single readings can be large; an effect the other way counts as inactive or inconclusive.

SMILES	IL2 activator	TRHR enhancer	CBFb RUNX1 block	Epigenetic derep	MBNL1-CUG inh	TRHR ag
CC(=O)NCCNC(=O)c1ccc2c(=O)n(CCc3ccccc3)c(=O)[nH]c2c1	/	6	/	-1%	/	0
CCOC(=O)/C=c1\s/c(=C\c2ccc3cc(OC)ccc3c2)c(=O)n1CC(=O)NCc1ccc2c(c1)OCO2	-2	-2	-1%	7.9µM*	2%	2
COc1cc2c(C#N)c(N3CCOCC3)nc(N)c2c(N)n1	0	-3	-3%	-1%	-11%	-1
Cc1occc1C(=O)N/N=C/C(Br)=C/c1ccccc1	-1	-7	-2%	22µM*	13%	1
CN1C(=O)Cc2cc(S(=O)(=O)NCCc3ccc(Cl)cc3)ccc21	-2	40*!	/	0%	1%	1
CN1CCc2c(sc3c2C(=O)NC(c2ccc(OC(=O)c4ccc(Cl)cc4)cc2)N3)C1 (stereo unspecified)	/	1	/	2%	/	71*
COc1ccccc1-c1ccc(/C=C2\C=CC(=O)O2)o1	0	4	22%	4%	?	73*
CCOC(=O)c1sc2ncn(CC(=O)Nc3ccc(C)cc3Br)c(=O)c2c1C	/	1	/	4%	/	0
CC[n+]1ccc(/C=C/c2c[nH]c3ccccc23)cc1	211*	2	/	/	?	17
COc1cc(OC)cc(C(=O)Nc2nnc(NC(=S)Nc3ccccc3)s2)c1	-1	36*	-14%	-1%	/	1
Cc1cccc(C2NC(=O)c3c(sc4c3CCN(C)C4)N2)c1O (stereo unspecified)	/	47*	/	-2%	/	-1
COc1ccc2c(c1)CC(C(=O)NCCCN1CCN(c3cccc(Cl)c3)CC1)CO2 (stereo unspecified)	/	0	/	-2%	/	0
COc1ccc(C(=O)COc2ncnc3cc(Cl)ccc23)cc1	0	36*	5%	1%	-3%	-1
COc1ccccc1N1CCN(C2CCCCC2NS(=O)(=O)c2ccc(Cl)cc2)CC1 (stereo unspecified)	-5	-16	/	/	2%	46*
COc1cc2ccccc2nn1	-4	3	9%	2%	?	0
CCOc1ccc(CC(=O)Nc2ccc3nc(N4CCCCC4)cc(C)c3c2)cc1OCC	/	11	/	?	/	0
CCCCSCc1[nH]c(=O)[nH]c1C(=O)CCCCC(=O)OCC	-1	2	4%	0%	?	0
Cc1sc2ncnc(N=Nc3c(O)[nH]c4ccccc34)c2c1C	13	-4	9%	?	/	1
c1ccc(-c2cnnc(SCc3cn4cccnc4n3)n2)cc1	-1	-1	20%	-1%	?	-1
CC(C)(C)C(=O)C1C(=O)c2ccccc2C1=O	/	/	9%[21.7 µM]	/	/	/
O=C(COc1ccc(Cl)cc1Cl)NCC(=O)N/N=C/c1c[nH]c2ccccc12	0	35*	-14%	-1%	/	0
COc1ccc(-n2c(C)nc(=O)c(-c3ccccc3)c2C)cc1	0	-3	4%	0%	5%	0
O=C(NCc1ccco1)c1ccc2c(c1)N(Cc1ccc(F)cc1)C(=O)c1ccccc1S2(=O)=O	/	-1	/	-1%	/	1
Cc1ccc(-n2ncc3c2CC(C)(C)CC3NC(=O)CCN2CCCO2)cc1 (stereo unspecified)	1	-4	/	/	0%	1
CC1(C)Cc2c(cnn2-c2ccc(F)cc2)C(NC(=O)CCC(F)(F)F)C1 (stereo unspecified)	-1	3	/	/	4%	0
SMILES	IL2 activator	TRHR enhancer	CBFb RUNX1 block	Epigenetic derep	MBNL1-CUG inh	TRHR ag
CCOc1cc(C2C3=C(CCCC3=O)Nc3ccc4ncccc4c32)ccc1O (stereo unspecified)	-2	-1	2%	13%	10%	0
CNC(=O)c1c(NC(=O)c2ccc(S(=O)(=O)N(C)c3ccccc3)cc2)sc2c1CCN(C(C)C)C2	62*	3	/	/	6%	62*
O=C(Nc1ccc(Cl)cc1)C1CCC(CNS(=O)(=O)c2ccc(Br)s2)CC1 (stereo unspecified)	/	3	/	2%	/	1
CCc1ccc(NC(=O)CN2C(=O)C3CCCN3c3ccc(S(=O)(=O)N(CC)CC)cc32)cc1 (stereo unspecified)	/	-1	/	-2%	/	-1
COc1ccc(-c2cc3ccc(O)cc3oc2=O)cc1OC	-1	31*	/	/	?	-1
O=C(Nc1ccc(O)cc1C(=O)O)c1ccc2c(c1)C(=O)N(Cc1ccco1)C2=O	2	2	-22%	0%	?	-1
COc1cc(OC)c(Nc2c3c(nc4nc(-c5cccs5)nn24)CCCC3)cc1Cl	/	-1	/	-1%	/	0
N=c1c(C(=O)NCc2ccc(F)cc2)cc2c(=O)n3ccccc3nc2n1Cc1cccnc1	178*	-10	-6%	0%	?	1
CC(=O)Nc1cccc(C(=O)/C=C/c2ccc(N(C)C)cc2)c1	12	1	25%	10%	?	153*
COc1ccc(S(=O)(=O)N2CCC(c3nc4ccccc4[nH]3)CC2)cc1	0	39*	/	/	2%	0
O=C(c1ccccc1F)N1CCN(c2ccc([N+](=O)[O-])c3cccnc23)CC1	0	-7	-16%	-1%	?	0
COc1ccccc1NC(=O)C(=O)NCC(c1ccco1)N1CCc2ccccc21 (stereo unspecified)	0	33*	/	/	/	0

Screens: PubChem BioAssay, National Center for Advancing Translational Sciences (NCATS)
